# Data as given in ChEMBL document CHEMBL1157539, “Thousands of chemical starting points for antimalarial lead identification” (Nature, 2010).
# Assays:
# Type in all cases: functional
# Plasmodium falciparum [1] = assay: GSK_TCMDC: Inhibition of Plasmodium falciparum 3D7 in whole red blood cells, using parasite LDH activity as an index of growth. Test compounds present at 2uM
# Plasmodium falciparum [2] = assay: GSK_TCMDC: Inhibition of Plasmodium falciparum Dd2 in whole red blood cells, using parasite LDH activity as an index of growth. Test compounds present at 2uM
# HepG2 = assay: GSK_TCMDC: Percent inhibition of human HepG2 cell line. Test compounds present at 10uM.
SMILES,Inhibition (Plasmodium falciparum [1]) [%],Inhibition (Plasmodium falciparum [2]) [%],Inhibition (HepG2) [%]
COc1cc2c(cc1OC)CN(CCc1ccc(NC(=O)c3cc4cc(OC(F)(F)F)ccc4[nH]3)cc1)CC2,99,20,36
Cc1cc(N[C@@H](CC(C)C)C(=O)Nc2ccccc2)nc(NCc2ccccc2C)n1.O=C(O)C(F)(F)F,100,81,21
CCc1ccc(C2=Nn3c(nnc3-c3cccs3)SC2)cc1,93,20,9
